This is part of a sample that, as a whole, favours compounds with a hit. Of some 83,000 tested, about 20% had one in any assay.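 Interpretation: 100, growth as untreated; towards 0, rising growth inhibition; 0, no net growth; 0 to -100, cell death. Compounds scoring below 10 were considered active.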 A number with no mark means an inactive call. Activity calls are given as the source filed them.
The compounds below were run on HL-60(TB) leukemia (assay: NCI-60 one-dose screen, 48 h (100 = growth as untreated, 0 = no growth, -100 = all killed)). Conditions: 10 µM unless noted.
With `O=C(O)C#Cc1ccc(Cl)cc1` the growth was 94.1%. With `N#CC1=C(N)Oc2c(ccc3ccccc23)C1c1cc(=O)oc2ccc(Cl)cc12` (stereo not given) the growth was -10.1% (active). Work on `COc1ccc(/C(C)=C(\c2ccc(Cl)cc2)c2ccc(OCCCN(C)C)cc2)cc1` yielded a growth of 67.1%. `CC1CN(CCCOC(=O)Nc2ccc(Cl)cc2)CCN1C(C)(C)C` (stereo not given) showed a growth of 96.1%. In the case of `Clc1ccc(/C=C/c2ccccn2)cc1`, the growth is reported as 99.4%. In the case of `CCCCN(CCCC)c1ccc(C(=NC(C)CCCN(CC)CC)c2ccc(N(C)C)cc2)cc1` (stereo not given), the growth is reported as -32.1% (active). For `Cc1cccc(NC(=O)c2sc3nc4c(cc3c2N)C(=O)CCC4)c1`, the growth was 6.14% (active). With `COc1ccc(C2=NN(C(N)=S)C(c3ccc4c(c3)OCO4)C2)cc1` (stereo not given) the growth was 30.4%. `C=C1C(=O)O[C@H]2[C@H]1CC/C(COC(=O)N[C@@H](Cc1c[nH]c3ccccc13)C(=O)OC)=C\CC[C@@]1(C)O[C@@H]21` was tested, and the growth was -52.6% (active). `COc1cccc2c1O/C(=C\c1c([N+](=O)[O-])ncn1C)C2=O` was tested, and the growth was 95.8%. With `COc1cc(/C=C/C(=O)CC(=O)/C=C/c2ccc(O)c(OC)c2)ccc1O` the growth was 0.358% (active). `Cn1ncc(CC(=O)O)c1-n1nnc2cc(Cl)ccc2c1=O` showed a growth of 97.2%. In the case of `CCCCCCCCCc1ccc(OCCOCCOCCOCCOCCOCCOCCOCCOCCO)cc1`, the growth is reported as -40.9% (active). `O=C(CNC(=O)c1cccc2ccccc12)Nc1ccccc1Oc1ccccc1` was tested, and the growth was 7.14% (active). In the case of `CC(=O)Nc1ccc(S(=O)(=O)N/N=C(\C)c2ccc(C)cc2C)cc1`, the growth is reported as 86.4%.
